In PubChem BioAssay (NCI) one finds growth data, which are given here for seven compounds.

Molecules are shown by their SMILES. Compounds without any hit were thinned out: in the full panel of roughly 83,000, 20% have a hit.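 Interpretation: 100, growth as untreated; towards 0, rising growth inhibition; 0, no net growth; 0 to -100, cell death. Compounds scoring below 10 were considered active.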 Values without a mark were called inactive. The source made the active and inactive calls.

Assay in all cases: NCI-60 one-dose screen, 48 h (100 = growth as untreated, 0 = no growth, -100 = all killed)
Common to all, as to conditions: 10 µM unless noted

For assay [1], the system named is SK-MEL-2 melanoma.
The test system of assay [2] is EKVX NSCLC.
Assay [3] relates to SN12C renal.
The test system of assay [4] is UO-31 renal.
Assay [5] concerns TK-10 renal.
The subject of assay [6] is ACHN renal.
The test system of assay [7] is CAKI-1 renal.
For assay [8], the system named is A498 renal.
The subject of assay [9] is CCRF-CEM leukemia.
The test system of assay [10] is MOLT-4 leukemia.
Assay [11] relates to SR leukemia.
In assay [12] the test system is RPMI-8226 leukemia.
Assay [13] deals with OVCAR-8 ovarian.
In assay [14] the test system is OVCAR-5 ovarian.
The subject of assay [15] is OVCAR-4 ovarian.
The subject of assay [16] is SK-OV-3 ovarian.
For assay [17], the system named is IGROV1 ovarian.
Assay [18] deals with OVCAR-3 ovarian.
Assay [19] concerns HS 578T breast.
The subject of assay [20] is NCI/ADR-RES ovarian.

For the compound `CC(=O)CC(=O)c1ccccc1.[Cu+2]`, the growth was 107% in assay [1]; 99.4% in assay [2]; 105% in [3]; 94.5% in assay [4]; 103% in [5]; 104% in assay [6]. Moreover, the growth in assay [7] was 101%; in assay [8], 141%; in [9], -10.7% (active); in assay [10], 91.7%; in [11], 51.8%; in assay [12] it was 97.8%. Besides, the growth in assay [13] is 110%; in assay [14], 107%; in assay [15] it was 106%; in [16], 82.4%; in [17], 87%; in [18] it was 114%. Besides, the results for the growth in [19] and in assay [20] were 119% and 104%, respectively.

Take `CCOc1ccc(-c2cc(C3(S(=O)(=O)c4ccc(C)cc4)CC=CC3)on2)cc1`: the growth in [1] is 90.3%; in [2], 68.8%; in [3] it was 87%; in assay [4], 81.4%; in [5] it was 94.1%; in [6] it was 86.8%. Also, the growth is 83.2% in assay [7]; 72.1% in assay [8]; 76.6% in assay [9]; 76.8% in [10]; 69.1% in [11]; 62.4% in [12]. For the same compound, the growth was 90.4% in assay [13]; 101% in [14]; 74.3% in assay [15]; 91% in assay [16]; 88.5% in assay [17]; 92% in assay [18]. In addition, the growth in assay [19] was 96.4%; in assay [20] it was 71%.

As to `Oc1ccc(Cc2ccc(O)c3ncccc23)c2cccnc12`, the growth in [1] was -17.9% (active); in assay [2] it was 8.21% (active); in assay [3] it was 8.11% (active); in [4], 1.7% (active); in [5], -9.53% (active); in assay [6] it was -4.29% (active). Besides, the growth in assay [7] was 16.2%; in [8], 5.58% (active); in assay [9], 17.4%; in assay [10], 11.8%; in assay [11] it was 9.74% (active); in assay [12], 8.21% (active). In addition, the growth in assay [13] is 12.6%; in assay [14] it was 21.6%; in assay [15], 14.2%; in [16], -17.2% (active); in [17], 7.8% (active); in [18], 14.1%. Moreover, the growth in assay [19] was 36.6%; in [20] it was 20.2%.

For the compound `CN1CCN(Cc2ccc(NC(=O)c3cncc(C#Cc4c(N)ncc5ccccc45)c3)cc2C(F)(F)F)CC1`, the growth in [1] was -79.2% (active); in assay [2] it was -34.8% (active); in assay [3] it was -97.4% (active); in assay [4] it was -78.8% (active); in [5] it was -97.6% (active); in [6], -91.5% (active). Further, the growth in assay [7] is -66.2% (active); in assay [8], -63.2% (active); in [9], -7.03% (active); in assay [10], -41.3% (active); in assay [11], -42.6% (active); in assay [12] it was -38% (active). Further, the growth in assay [13] was -62.3% (active); in assay [14] it was -22.2% (active); in [15], -55.1% (active); in assay [16], 8.37% (active); in [17], -62% (active); in [18], -78.4% (active). The growth is -31.5% (active) in assay [19] and -24.5% (active) in assay [20].

As for `O=C(/C=C/c1ccc(Cl)cc1)c1ccc(Nc2ccnc3cc(Cl)ccc23)cc1`, the growth in [1] is 54%; in assay [2] it was 136%; in assay [3] it was 97.1%; in assay [4] it was 65%; in assay [5] it was 111%; in assay [6], 109%. Further, the growth in assay [7] is 76.3%; in [8], 108%; in [9], 3.01% (active); in assay [10] it was 43.4%; in assay [11], -17% (active); in [12], -41.9% (active). Besides, the growth in [13] is 85.2%; in [14], 84.6%; in assay [15], 94.7%; in assay [16] it was 112%; in assay [17], 57%; in assay [18] it was 86.5%. Moreover, the growth in [19] is 102%; in [20], 83.5%.

For `CCOC(=O)C1=CCC(n2cc(F)c(=O)[nH]c2=O)O1` (stereo not given), the growth was 103% in [1]; 118% in [2]; 104% in assay [3]; 87.8% in assay [4]; 110% in [5]; 103% in [6]. In addition, the growth is 102% in [7]; 99.9% in [8]; 97.4% in assay [9]; 92.9% in assay [10]; 99.8% in assay [11]; 105% in assay [12]. The growth in [13] was 97%; in assay [14], 119%; in assay [15], 130%; in assay [16], 121%; in [17], 126%; in assay [18] it was 92.5%. Also, the results for the growth in assay [19] and in [20] were 116% and 106%, respectively.

On to `C#CCOC(=O)C(N)CSSCC(N)C(=O)O` (stereo not given), for which the growth in assay [1] was 89.2%; in assay [2], 102%; in assay [3] it was 105%; in assay [4], 83.5%; in assay [5], 100%; in assay [6], 91.7%. Also, the growth in [7] is 90.7%; in [8], 116%; in [9], 99.4%; in [10], 102%; in assay [11], 96.1%; in assay [12] it was 103%. Also, the growth is 111% in assay [13]; 84.4% in assay [14]; 95.9% in assay [15]; 109% in assay [16]; 99.5% in assay [17]; 112% in [18]. The growth in [19] is 107%; in assay [20], 101%.
